Source: PubChem BioAssay AID1159580 (chemical genetic matrix, 2015)
Hit rate of the full screen: of about 5,500 compounds, about 2,000 (36%) were called active. Roughly 18% stayed inconclusive and do not appear here. Rule as the data show it: active = normalized growth mostly below about 0.91 (no sharp cut-off); inconclusive = no clear call, values can overlap the other calls; inactive = mostly above about 0.92. This is one part of the list.

Assay: chemical genetic growth profiling, strain panel (AID 1159580);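 also: tested at 20 µM; growth read once vehicle control cultures reached saturation at 30 °C; 1 = growth at the plate median or of vehicle wells; lower values mean less growth of the strain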
Details: growth OD

Measured: normalized growth

COc1ccc(C(=O)c2ccccc2O)c(O)c1
active: S. cerevisiae deletion strains, locus YKL085W, strain MDH1 (second series), hits give low values 0.905 | S. cerevisiae deletion strains, locus YKL085W, strain MDH1, hits give low values 0.905 | S. cerevisiae deletion strains, locus YKL160W, strain elf1, hits give low values 0.896 | S. cerevisiae deletion strains, locus YKR001C, strain vps1, hits give low values 0.71 | S. cerevisiae deletion strains, locus YKR026C, strain gcn3, hits give low values 0.894 | S. cerevisiae deletion strains, locus YKR091W, strain srl3, hits give low values 0.901 | S. cerevisiae deletion strains, locus YLL026W, hits give low values 0.88 | S. cerevisiae deletion strains, locus YLL041C, strain sdh2, hits give low values 0.885 | S. cerevisiae deletion strains, locus YLR027C, strain aat2, hits give low values 0.875 | S. cerevisiae deletion strains, locus YLR039C, strain RIC1, hits give low values 0.63 | S. cerevisiae deletion strains, locus YLR221C, strain rsa3, hits give low values 0.891 | S. cerevisiae deletion strains, locus YLR258W, strain gsy2, hits give low values 0.869 | S. cerevisiae deletion strains, locus YLR262C, strain YPT6 (second series), hits give low values 0.46 | S. cerevisiae deletion strains, locus YLR262C, strain YPT6, hits give low values 0.562 | S. cerevisiae deletion strains, locus YLR320W, strain mms22, hits give low values 0.717 | S. cerevisiae deletion strains, locus YLR342W, strain FKS1, hits give low values 0.872 | S. cerevisiae deletion strains, locus YLR370C, strain arc18, hits give low values 0.841 | S. cerevisiae deletion strains, locus YLR384C, strain iki3, hits give low values 0.89 | S. cerevisiae deletion strains, locus YLR418C, strain cdc73, hits give low values 0.821 | S. cerevisiae deletion strains, locus YML120C, strain ndi1, hits give low values 0.878 | S. cerevisiae deletion strains, locus YML124C, strain tub3, hits give low values 0.925 | S. cerevisiae deletion strains, locus YMR058W, strain fet3, hits give low values 0.824 | S. cerevisiae deletion strains, locus YMR129W, hits give low values 0.888 | S. cerevisiae deletion strains, locus YMR205C, strain PFK2, hits give low values 0.803 | S. cerevisiae deletion strains, locus YMR223W, strain ubp8, hits give low values 0.873 | S. cerevisiae deletion strains, locus YMR231W, strain pep5, hits give low values 0.895 | S. cerevisiae deletion strains, locus YNL071W, strain lat1, hits give low values 0.75 | S. cerevisiae deletion strains, locus YNL209W, strain ssb2, hits give low values 0.913 | S. cerevisiae deletion strains, locus YNL233W, strain BNI4, hits give low values 0.869 | S. cerevisiae deletion strains, locus YNL248C, strain rpa49, hits give low values 0.858 | S. cerevisiae deletion strains, locus YNL271C, strain bni1, hits give low values 0.91 | S. cerevisiae deletion strains, locus YNL298W, strain CLA4, hits give low values 0.899 | S. cerevisiae deletion strains, locus YNL307C, strain MCK1, hits give low values 0.874 | S. cerevisiae deletion strains, locus YNL322C, strain KRE1 (second series), hits give low values 0.888 | S. cerevisiae deletion strains, locus YNR049C, strain mso1, hits give low values 0.889 | S. cerevisiae deletion strains, locus YOL147C, strain pex11, hits give low values 0.924 | S. cerevisiae deletion strains, locus YOR001W, strain rrp6, hits give low values 0.794 | S. cerevisiae deletion strains, locus YOR070C, strain gyp1, hits give low values 0.913 | S. cerevisiae deletion strains, locus YOR083W, strain WHI5, hits give low values 0.884 | S. cerevisiae deletion strains, locus YOR106W, strain vam3, hits give low values 0.866 | S. cerevisiae deletion strains, locus YOR184W, strain ser1, hits give low values 0.754 | S. cerevisiae deletion strains, locus YOR265W, strain rbl2, hits give low values 0.891 | S. cerevisiae deletion strains, locus YOR270C, strain vph1, hits give low values 0.469 | S. cerevisiae deletion strains, locus YOR290C, strain snf2, hits give low values 0.803 | S. cerevisiae deletion strains, locus YPL051W, strain arl3, hits give low values 0.729 | S. cerevisiae deletion strains, locus YPL078C, strain atp4, hits give low values 0.79 | S. cerevisiae deletion strains, locus YPL240C, strain hsp82, hits give low values 0.901 | S. cerevisiae deletion strains, locus YPR141C, strain kar3, hits give low values 0.905 | S. cerevisiae deletion strains, strain wtn01, hits give low values 0.891
inactive: S. cerevisiae deletion strains, locus YJR066W, strain TOR1, hits give low values 0.901 | S. cerevisiae deletion strains, locus YKL009W, strain mrt4, hits give low values 0.895 | S. cerevisiae deletion strains, locus YKL068W, hits give low values 0.944 | S. cerevisiae deletion strains, locus YKL190W, strain CNB1, hits give low values 0.963 | S. cerevisiae deletion strains, locus YLL001W, strain dnm1, hits give low values 0.92 | S. cerevisiae deletion strains, locus YLR058C, strain SHM2, hits give low values 0.919 | S. cerevisiae deletion strains, locus YLR102C, strain apc9, hits give low values 0.948 | S. cerevisiae deletion strains, locus YLR113W, strain HOG1, hits give low values 0.907 | S. cerevisiae deletion strains, locus YLR268W, strain sec22, hits give low values 0.938 | S. cerevisiae deletion strains, locus YLR330W, strain CHS5, hits give low values 0.923 | S. cerevisiae deletion strains, locus YLR342W, strain FKS1 (second series), hits give low values 0.838 | S. cerevisiae deletion strains, locus YLR357W, strain rsc2, hits give low values 0.986 | S. cerevisiae deletion strains, locus YLR371W, strain rom2, hits give low values 0.91 | S. cerevisiae deletion strains, locus YML016C, strain PPZ1, hits give low values 0.93 | S. cerevisiae deletion strains, locus YML032C, strain rad52, hits give low values 0.923 | S. cerevisiae deletion strains, locus YMR078C, strain ctf18, hits give low values 0.913 | S. cerevisiae deletion strains, locus YMR125W, strain sto1, hits give low values 0.915 | S. cerevisiae deletion strains, locus YMR263W, strain SAP30, hits give low values 0.903 | S. cerevisiae deletion strains, locus YMR307W, strain GAS1, hits give low values 0.852 | S. cerevisiae deletion strains, locus YNL067W, strain RPL9B, hits give low values 0.892 | S. cerevisiae deletion strains, locus YNL128W, strain TEP1, hits give low values 0.948 | S. cerevisiae deletion strains, locus YNL183C, strain NPR1, hits give low values 0.908 | S. cerevisiae deletion strains, locus YNL250W, strain rad50, hits give low values 0.951 | S. cerevisiae deletion strains, locus YNL322C, strain KRE1, hits give low values 0.983 | S. cerevisiae deletion strains, locus YNR052C, strain pop2, hits give low values 0.96 | S. cerevisiae deletion strains, locus YOL006C, strain TOP1, hits give low values 0.564 | S. cerevisiae deletion strains, locus YOL012C, strain htz1 1.21 | S. cerevisiae deletion strains, locus YOR061W, strain CKA2, hits give low values 0.945 | S. cerevisiae deletion strains, locus YOR069W, strain VPS5, hits give low values 0.955 | S. cerevisiae deletion strains, locus YOR080W, strain dia2, hits give low values 0.919 | S. cerevisiae deletion strains, locus YOR136W, strain idh2, hits give low values 0.961 | S. cerevisiae deletion strains, locus YOR144C, strain elg1, hits give low values 0.938 | S. cerevisiae deletion strains, locus YOR231W, strain MKK1, hits give low values 0.958 | S. cerevisiae deletion strains, locus YOR316C, strain cot1, hits give low values 0.936 | S. cerevisiae deletion strains, locus YPL055C, strain LGE1, hits give low values 0.9 | S. cerevisiae deletion strains, locus YPL106C, strain sse1, hits give low values 0.935 | S. cerevisiae deletion strains, locus YPL241C, strain CIN2, hits give low values 0.972 | S. cerevisiae deletion strains, locus YPL256C, strain CLN2, hits give low values 0.918 | S. cerevisiae deletion strains, locus YPR119W, strain clb2, hits give low values 0.931 | S. cerevisiae deletion strains, locus YPR163C, strain tif3, hits give low values 0.968 | S. cerevisiae deletion strains, locus YPR167C, strain met16, hits give low values 0.925 | S. cerevisiae strains, strain wild type, hits give low values 0.951
